For experiment [1], the target named is T1, Aspartate--tRNA(Asp/Asn) ligase (Mycobacterium tuberculosis (strain ATCC 25618 / H37Rv)) (UniProt P9WFW3). Further: in the data most compounds retested in dose-response had high values.
T1 sequence (whole entry): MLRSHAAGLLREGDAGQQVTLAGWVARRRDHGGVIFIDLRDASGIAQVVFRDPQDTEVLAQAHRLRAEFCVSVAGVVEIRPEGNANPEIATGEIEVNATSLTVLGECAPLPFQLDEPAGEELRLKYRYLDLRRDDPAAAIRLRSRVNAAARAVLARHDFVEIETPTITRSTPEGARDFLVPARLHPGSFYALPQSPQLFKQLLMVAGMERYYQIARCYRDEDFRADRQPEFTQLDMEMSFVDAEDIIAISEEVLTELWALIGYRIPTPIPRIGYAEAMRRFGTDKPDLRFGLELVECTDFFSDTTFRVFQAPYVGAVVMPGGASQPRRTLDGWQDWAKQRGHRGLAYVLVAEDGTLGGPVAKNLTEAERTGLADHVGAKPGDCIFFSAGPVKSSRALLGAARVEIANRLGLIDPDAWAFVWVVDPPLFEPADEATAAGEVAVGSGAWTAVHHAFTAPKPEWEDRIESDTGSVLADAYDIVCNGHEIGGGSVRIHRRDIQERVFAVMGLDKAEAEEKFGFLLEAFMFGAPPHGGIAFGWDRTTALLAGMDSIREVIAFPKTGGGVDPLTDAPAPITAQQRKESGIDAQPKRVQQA
In words: Assay for Asp RNA synthetase-1 from Mycobacterium tuberculosis. Format: functional. Details: scale not given: direction of the effect not stated beside the values. Conditions: 30 µM.

The target of experiment [2] is Shiga toxin 2 (Escherichia coli O157:H7) (UniProt P09385+P09386). In words: E. coli 0.157:H7 Shiga Toxin SOP - stx2 screening assay. Format: functional. Details: scale not given: direction of the effect not stated beside the values. The note with it: 30 µM.

`CN(Cc1ccon1)C(=O)C1CC(=O)N(Cc2ccncc2)C1` (centres undefined): the figures for the Percent Effect in experiment [1] and in experiment [2] were 5.91% and 6.22%, respectively.

For `CCc1nnc2n1CCN(C(=O)c1ccc(C(F)(F)F)nc1C)C2`, the Percent Effect in experiment [1] was 1.43%; in experiment [2], -8.18%.

Take `O=C(c1cc(F)ccc1F)C1CCN(C(=O)c2ccc(=O)[nH]n2)CC1`: the results for the Percent Effect in experiment [1] and in experiment [2] were 0.519% and 28.6%, respectively.

Regarding `Cc1ccc(CN2CCOC3(CCCN(C(=O)c4ccco4)C3)C2)s1` (centres undefined), the results for the Percent Effect in experiment [1] and in experiment [2] were 4.58% and -29.2%, respectively.

With `Cc1ncsc1C(=O)NC1CCN(CC(=O)NCc2ccccc2)CC1`, the Percent Effect is 1.54% in experiment [1] and 34.9% in experiment [2].

On to `COc1c(CNCc2cccc(CN(C)C)c2)c(C)nn1C`, for which the Percent Effect in experiment [1] is -1.85%; in experiment [2] it was 13.1%.

In the case of `Cc1cccc(C(=O)NCc2ccc(N3CCCCC3)nc2)n1`, the Percent Effect in experiment [1] is 2.43%; in experiment [2], -10.8%.

`COc1ccc(C2CC(=O)Oc3cc(C)[nH]c(=O)c32)cc1` (centres undefined): the Percent Effect was 0.232% in experiment [1] and -8.78% in experiment [2].

`Cc1nc(C)n(C2CCCN(C(=O)c3cc4ccccc4n3C)C2)n1` (centres undefined): the figures for the Percent Effect in experiment [1] and in experiment [2] were -0.634% and 15%, respectively.

As for `CCOc1ccc(NC(=O)NCc2csc(NC)n2)cc1C`, the Percent Effect in experiment [1] was -0.262%; in experiment [2] it was -26.6%.

`O=C(c1nc(=O)[nH][nH]1)N1CCCC(c2cc(C(F)(F)F)[nH]n2)C1` (centres undefined): the Percent Effect in experiment [1] was -1.69%; in experiment [2], -21.8%.

`CN(C)c1cc(C(=O)N2CCN(c3cnccn3)CC2)ccn1`: the Percent Effect in experiment [1] was -1.5%; in experiment [2], 3.8%.

As to `O=C(NCCc1ccsc1)Nc1cccnc1N1CCCC1`, the Percent Effect in experiment [1] was 1.77%; in experiment [2] it was -4.75%.

On to `CCN(CC)c1ccc(NS(=O)(=O)c2cncc(F)c2)cn1`, for which the results for the Percent Effect in experiment [1] and in experiment [2] were 1.66% and -27.3%, respectively.

Turning to `COc1ncc(C2(O)CCN(Cc3c(F)cccc3F)CC2)c(OC)n1`, the Percent Effect in experiment [1] came out at 2.49%; in experiment [2] it was 71.8%.

For `O=C(Nc1cccnc1)[C@H]1CO[C@H]2CCN(c3ncc(F)cn3)C[C@H]2C1`, the Percent Effect in experiment [1] was 0.524%; in experiment [2], -22.2%.

As to `Cc1ccn2cc(C(=O)N3CCCC3c3c(C)nn(C)c3C)nc2c1` (centres undefined), the Percent Effect is -1.79% in experiment [1] and -1.23% in experiment [2].

As for `Cc1ccc(NC2CCN(C(=O)COCC(F)(F)F)CC2)nn1`, the Percent Effect is -0.48% in experiment [1] and -13.9% in experiment [2].

For `CN(C)S(=O)(=O)c1ccc(CN2CCCC2c2ccccc2)o1` (centres undefined), the Percent Effect in experiment [1] was 4.24%; in experiment [2], -1.81%.

As for `CCOCCN1CCn2c(C)nnc2C1`, the Percent Effect in experiment [1] was 1.76%; in experiment [2], -30.6%.

For `CCC(=O)Nc1ccc(C(C)NC(=O)COCCOC)cc1` (centres undefined), the values for the Percent Effect in experiment [1] and in experiment [2] were 0.539% and -16.3%, respectively.

Regarding `COCCN(C)CCN1CC2(CCN(C3CCCOC3)CC2)OC1=O` (centres undefined), the Percent Effect was 3.6% in experiment [1] and -60.6% in experiment [2].

For `c1cnc(NCc2noc3c2CN(C2CCOCC2)CC3)nc1`, the Percent Effect is 2.79% in experiment [1] and -7.78% in experiment [2].

With `Cc1ccc(N2CCCC(NCc3ccc(C)o3)C2)nn1` (centres undefined), the Percent Effect in experiment [1] is -0.626%; in experiment [2], -32.5%.

For `CCc1n[nH]c(C2CN(Cc3nccn3CC)CCO2)n1` (centres undefined), the Percent Effect in experiment [1] was 1.7%; in experiment [2], -10.4%.

For the molecule `c1cnn(CC2CN(CC3CCCC3)CCO2)c1` (centres undefined), the Percent Effect in experiment [1] is -6.1%; in experiment [2], -0.337%.

As to `Cn1ccc(CN2CCC(OCCc3ccccc3)CC2)cc1=O`, the Percent Effect in experiment [1] came to 2.67%; in experiment [2], 8.32%.

In the case of `Cc1cc(C)n(CC(=O)N2CCC(NS(C)(=O)=O)CC2)n1`, the figures for the Percent Effect in experiment [1] and in experiment [2] were -2.75% and 32.8%, respectively.

As for `CN1CC(=O)N(c2cnn(C)c2)CC12CCN(Cc1nccn1C)C2` (centres undefined), the Percent Effect in experiment [1] was -3.88%; in experiment [2] it was -23.4%.

Consider `Cc1ccc(C)c(C(NC(=O)C(C)(C)C)c2cccnc2)c1` (centres undefined), for which the Percent Effect in experiment [1] was -1.21%; in experiment [2], 1.8%.

Consider `CN(C)CC(=O)N1CCOC2(CCCN(c3ncccc3F)C2)C1` (centres undefined), for which the Percent Effect was 1.93% in experiment [1] and -5.68% in experiment [2].

Turning to `CN(Cc1ccc(C#N)cc1)Cc1noc(C(C)(C)C)n1`, the figures for the Percent Effect in experiment [1] and in experiment [2] were -2.67% and -19%, respectively.

On to `O=C([C@@H]1CC[C@@H]2[C@@H](CCN2Cc2cccc(F)c2)O1)N1CCCCO1`, for which the Percent Effect is 0.291% in experiment [1] and -15% in experiment [2].

As to `Cc1ccc(NC(=O)C2=CN=S=N2)cc1`, the Percent Effect in experiment [1] is -2.07%; in experiment [2], -19.2%.

Consider `O=C(c1ccnnc1)N1CCN2C[C@H](Oc3cccc(F)c3)C[C@H]2C1`, for which the Percent Effect in experiment [1] was -0.611%; in experiment [2], -1.95%.

Consider `Cc1cc(NC(=O)NCc2ccccn2)n(C)n1`, for which the Percent Effect in experiment [1] was 3.94%; in experiment [2], -40.7%.

Regarding `NC(=O)C1CCN(C(=O)Cn2nc(-c3ccccc3)oc2=O)C1` (centres undefined), the Percent Effect is 7.46% in experiment [1] and -67.9% in experiment [2].

As for `CCOC1COC2(CCN(S(=O)(=O)c3cccc(F)c3)CC2)C1` (centres undefined), the figures for the Percent Effect in experiment [1] and in experiment [2] were 16.4% and -13%, respectively.

In the case of `CNC(=O)CSc1nc2c(cnn2Cc2ccc(F)cc2)c(=O)[nH]1`, the Percent Effect in experiment [1] was -1.18%; in experiment [2], -8.43%.

Turning to `Cc1cc(CNCc2c(C)nn(C)c2N2CCOCC2)no1`, the Percent Effect in experiment [1] was -2.57%; in experiment [2], 16.5%.

With `CC(C(=O)NCc1ccc(N2CCNC(=O)C2)cc1)n1cncn1` (centres undefined), the results for the Percent Effect in experiment [1] and in experiment [2] were 3.94% and -118%, respectively.

Turning to `CCC1CN(c2nnc(C)c(C)c2C#N)CCO1` (centres undefined), the Percent Effect in experiment [1] stood at 0.1%; in experiment [2], 11.9%.

Consider `c1cnnc(N2CCCC(NCc3ccc(-n4ccnc4)cc3)C2)c1` (centres undefined), for which the Percent Effect is -2.02% in experiment [1] and 10.2% in experiment [2].

For the molecule `COCCC(=O)N1CCC2(COCc3cnc(N4CCOCC4)nc32)C1` (centres undefined), the Percent Effect was 1.66% in experiment [1] and 9.32% in experiment [2].

Turning to `Cc1ccc(N2CC3(CCN(c4nccs4)C3)C2)nn1`, the Percent Effect in experiment [1] is -3.76%; in experiment [2], -64.2%.

On to `COc1ccccc1CCN(C)C(=O)NC(C)c1nncn1C` (centres undefined), for which the Percent Effect is -4.13% in experiment [1] and 1.17% in experiment [2].

Take `CCc1cnc2c(c1Nc1ccncc1)c(=O)n(C)c(=O)n2C`: the Percent Effect is 0.918% in experiment [1] and -8.05% in experiment [2].
